Epigenetic derep: epigenetic control regulation, reporter derepression | murine LDR cells, GFP reporter derepression, 30 h | Potency, µM (series often up to 53.9 µM), most hits filed as activators | 280,000 tested, 0.2% active | AID 1865; active = well fitted activation curve with a large enough effect; inconclusive = small, poorly fitted or top-dose-only effect; note: nearly all actives have a fitted effect of over 60% in size
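Derepression of a silenced CMV-GFP reporter in murine LDR cells is scored by enumerating GFP-positive cells with a laser-scanning microplate cytometer after 30 hours of treatment at 37 C.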
D1 ag: agonists of human D1 dopamine receptor; AID 504660; HEK293 T-REx D1 cells, calcium flux, agonist mode; activation, % at 2 µM; P21728; 360,000 tested, 1% active
Target sequence (P21728 whole entry, looked up): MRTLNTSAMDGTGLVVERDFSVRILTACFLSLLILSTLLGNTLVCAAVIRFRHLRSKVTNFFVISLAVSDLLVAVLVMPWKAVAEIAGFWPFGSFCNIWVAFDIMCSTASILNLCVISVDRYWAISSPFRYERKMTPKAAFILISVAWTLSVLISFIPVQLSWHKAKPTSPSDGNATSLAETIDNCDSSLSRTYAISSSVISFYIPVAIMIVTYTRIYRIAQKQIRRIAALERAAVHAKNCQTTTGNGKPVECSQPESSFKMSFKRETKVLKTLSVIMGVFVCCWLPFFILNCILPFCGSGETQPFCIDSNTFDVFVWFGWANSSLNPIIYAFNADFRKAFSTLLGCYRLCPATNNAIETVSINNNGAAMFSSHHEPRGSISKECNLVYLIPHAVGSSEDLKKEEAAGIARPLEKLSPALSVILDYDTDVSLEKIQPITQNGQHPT
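Agonism was scored from calcium flux recorded over 180 s (1 read/s) after pintool compound addition, following a 10-cycle baseline. Cells were inducible force-coupled HEK293 TREx D1, plated overnight at 30 C and loaded with no-wash calcium dye.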
TRHR agonist: agonists of human TRH receptor; P34981; TRHR cells, calcium flux fluo-8, FDSS agonist mode; activation, % at 2 µM; 360,000 tested, 0.18% active; AID 493084
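Read-out: compound-evoked intracellular calcium rise in TRHR cells, fluo-8 dye, kinetic FDSS fluorescence at 1 s/cycle following a 10-cycle baseline. Cells cultured overnight before dye loading (30 min–1.5 h, RT).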
D1 PAM: enhances dopamine response at the human D1 receptor. 360,000 tested, 0.036% active. potentiation, % at 10 µM. AID 504651. HEK293 TREx D1 cells, calcium flux, dopamine EC20 potentiation. P21728; in the data active = potentiation above about 30%
TRHR PAM: allosteric enhancers of human TRH receptor; TRHR cells, fluo-8 calcium fluorescence, EC20 TRH enhancement; enhancement, % at 2 µM; 360,000 tested, 0.66% active; AID 493056; in the data active = enhancement above about 30%
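TRHR-expressing cells loaded with fluo-8 calcium dye were read kinetically (ex 480/em 530) during compound addition, then stimulated with an EC20 of TRH (10 nM final). Enhancement of the Gq-mediated intracellular calcium response was scored.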
D1 antagonist: antagonists of human D1 dopamine receptor. P21728. HEK293 TREx D1 cells, calcium flux, dopamine EC80; hits give low values. activity change, negative = inhibition, % at 10 µM. 360,000 tested, 3.2% active. AID 504652; in the data active = activity change below about -30%
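HEK293 T-REx cells expressing inducible, force-coupled D1 receptor; no-wash Ca dye, 30–90 min RT. Cmpd → 180 s read at 1 Hz → EC80 DA → 180 s read.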
Hits are given with their value; – = inactive; ? = inconclusive; · = no result given. A selection: hits, their analogues and other compounds. The true share with any hit is near 4.6%. Cut-off read from the data, not from the text of the source, unless noted: active = activation above about 30%; inactive = the rest.

SMILES	Epigenetic derep	D1 ag	TRHR agonist	D1 PAM	TRHR PAM	D1 antagonist
COc1ccc(C(=O)/C(=C\c2ccco2)N2C=CC=CC2=C(C#N)C#N)cc1	–	–	–	–	–	-41.3
CC(C)CNC(=S)N1CCN(c2nc(-c3ccc(Cl)cc3)cs2)CC1	·	–	–	–	–	-30.3
CC(=O)c1cccc(NC(=O)CCCSc2ccccc2)c1	·	–	–	·	–	-38.5
COc1cc(/C=N/N=C2\CC3CCC2(C)C3(C)C)ccc1O (centres undefined)	–	–	–	–	–	-59.9
Cc1cccc(C)c1OCCn1nnc2ccccc21	·	–	–	–	–	-42
O=C(COC(=O)Cc1c(Cl)cccc1Cl)NCCC1=CCCCC1	–	34.6	–	–	–	–
Cn1c(=O)n(C)c2cc(NS(=O)(=O)c3ccc4c(c3)CCCC4)ccc21	–	–	–	–	–	-33.5
O=[N+]([O-])c1cc2c(c(CSc3nnnn3-c3ccc(O)cc3)c1)OCOC2	–	–	–	–	–	-33
Cc1ccc(OCCn2cnc3c2c(=O)n(C)c(=O)n3C)cc1	·	–	–	–	–	-31.7
NCC(O)C1CCCCCCC1 (centres undefined)	–	·	·	·	·	·
O=C(CNC(=O)c1ccccc1)OC1CCCCC1	–	–	–	–	32.9	–
CCC(Cn1nnc2ccccc2c1=O)NC(=O)Nc1cc(C)cc(C)c1 (centres undefined)	–	–	–	–	–	–
Fc1ccc(-n2c(-c3ccc4ccccc4n3)n[nH]c2=S)cc1	–	–	–	–	–	–
CCOC(=O)c1ccc(-c2ccc(/C=C(\C#N)C(=O)Nc3c(C)cccc3Cl)o2)cc1	11.2µM	–	–	–	–	–
C/C(=N/Nc1ccnc2cc(Cl)ccc12)c1ccc(O)cc1	·	–	–	–	–	–
CCOC(=O)c1scc(-c2ccccc2)c1S(=O)(=O)N1CCN(c2ccc(Cl)cc2)CC1	–	–	–	–	–	–
O=[N+]([O-])c1ccc(N/N=C\c2cccn2-c2ccccc2)nc1	–	37	–	–	–	–
CCCN(CCC)CC(O)Cn1cc(/C=C/C(=O)c2ccccc2)c2ccccc21 (centres undefined)	–	73	–	–	–	-31
Cc1nc(Nc2ccccc2)c2nc(-c3ccccc3)n(CCN3CCOCC3)c2n1	–	·	·	·	·	·
Cc1c(C#N)c(N)nc2c3c(sc12)NC(=O)CC3c1ccccc1 (centres undefined)	–	–	–	–	35.9	–
CCCCOc1ccccc1CC1C(=O)Nc2ccc(Br)cc21 (centres undefined)	–	–	–	–	–	–
Cc1oc2ncn(CC(C)C)c(=O)c2c1C(=O)N1CCN(c2cccc(C(F)(F)F)c2)CC1	–	–	–	–	–	–
CCN(CC)CCCC(C)n1c(-c2ccccc2)nc2c(NCCO)nc(C)nc21 (centres undefined)	–	·	·	·	·	·
COc1cc2ccccc2cc1C(=O)Nc1ccc(N2CCN(C(=O)C(C)C)CC2)cc1	·	–	–	–	–	–
COc1ccc(S(=O)(=O)Nc2ncccn2)cc1	·	–	–	–	–	-44
SMILES	Epigenetic derep	D1 ag	TRHR agonist	D1 PAM	TRHR PAM	D1 antagonist
O=C(Nc1ccc(Cc2ccncc2)cc1)c1ccc(S(=O)(=O)N2CCOCC2)cc1	–	–	–	–	–	-41
O=C(/C=C/c1ccc2c(c1)OCO2)N1CCCCC1	·	–	–	–	–	-30.3
O=C(NCCN1CCC(Cc2ccccc2)CC1)C1CCCN(S(=O)(=O)c2cnc[nH]2)C1 (centres undefined)	–	–	–	·	–	–
Cc1cc(Cl)ccc1OC(C)C(=O)NN=C1CCCCCC1 (centres undefined)	·	–	–	·	–	-31
O=c1oc2c(CN3CCN(CCO)CC3)c(O)ccc2cc1-c1ccccc1	–	–	–	–	–	–
CN1CCN(C2(CNC(=O)c3ccc([N+](=O)[O-])cc3)CCCCC2)CC1	–	–	–	–	–	–
Cc1cc(/C=C(\C#N)C(=O)NCc2cccs2)c(C)n1-c1ccc([N+](=O)[O-])cc1	–	–	–	–	–	-56
COc1ccc(OC)c(-n2nnnc2SCC(=O)Nc2ccccc2N2CCOCC2)c1	–	–	–	–	–	-34
CC(=O)Nc1cccc(NC(=O)Nc2cccc(F)c2)c1	–	–	–	–	–	–
COc1ccc(/C=N/n2cc(-c3ccc(OC)cc3)nc2N)cc1	–	–	–	–	–	-38.2
CC(Oc1ccccc1F)C(=O)N1CCC(c2nc3ccccc3o2)CC1 (centres undefined)	–	–	–	–	–	–
Cc1cccc(C)c1NC(=O)CNC(=O)c1ccncc1	·	–	–	–	–	–
COC(=O)N/N=C\c1c(C)nn(-c2ccccc2)c1Cl	–	–	–	–	–	–
CC(C)CCN=Cc1c(O)n(-c2ccccc2)c(=O)c2ccccc12	–	–	–	–	–	–
CC(C)(C)OC(=O)N1CCC(c2c(C(=O)NCCN3CCC(Cc4ccccc4)CC3)cnn2-c2ccccc2)CC1	–	56	–	–	–	–
COc1ccccc1NS(=O)(=O)c1cc(NC(C)=O)ccc1N1CCCCC1	–	–	–	–	–	–
Cc1ccccc1Nc1nc(N)c(C(=O)c2ccccc2Cl)s1	–	95	–	–	–	-48
COCCCNC(=O)COc1ccc(Br)cc1Cl	–	–	–	–	–	-34
COc1ccc2ccccc2c1CNC(C)c1ccccc1 (centres undefined)	·	–	–	–	–	–
Cc1cccc(/C=C2\Oc3cc(OS(C)(=O)=O)ccc3C2=O)c1	–	–	–	–	–	–
COc1ccc(S(=O)(=O)N2CCCOC2CNC(=O)C(=O)NCc2ccccc2F)cc1C (centres undefined)	·	–	–	–	–	-32
O=C(C/C(=N/O)c1ccccc1O)C(F)F	–	–	–	–	–	-32.5
COc1ccc(S(=O)(=O)NCC(c2ccco2)N2CCN(c3ccccc3F)CC2)cc1C (centres undefined)	–	–	–	–	–	·
O=C(Nc1cccc2cccnc12)c1ccc2c(c1)OCCO2	–	–	–	–	–	–
COc1ccc(CCNC(=O)c2cc(S(=O)(=O)N(C)c3ccccc3)ccc2Cl)cc1	–	–	–	–	–	-56.1
COc1ccc(COC(=O)C2CCN(S(=O)(=O)c3ccc(F)cc3)CC2)cc1	·	37.3	–	–	–	-34.6
CC(=O)Nc1ccc(NC(=O)c2cccc(Oc3ccccc3)c2)cc1	·	–	–	–	–	–
C=CCN1C(=O)c2cccc3c(Br)ccc(c23)C1=O	–	–	–	–	–	–
COc1ccc(NC(=O)CCc2c(C)nn(-c3ccc(N4CCCC4)nn3)c2C)cc1Cl	–	–	–	–	–	–
